Bioassay records: PubChem, National Center for Advancing Translational Sciences (NCATS)
PLK1 PBD block = qHTS for Inhibitors of PLK1-PDB (polo-like kinase 1 - polo-box domain): Primary Screen; Serine/threonine-protein kinase PLK1 (Homo sapiens), P53350; Plk1 PBD binding of FITC phosphopeptide, fluorescence polarization; Potency, µM, for the others: max response, negative = inhibition, hits mostly inhibitors; 360,000 tested, 2.8% active; AID 720504, 2013; also: potency is read from the fitted curve at half-maximal effect; series mostly up to about 57 µM; % is scaled to controls: 0 for no effect and ±100 for the full control effect; nearly all actives have a fitted effect of over 65% in size
BAZ2B block = qHTS Assay for Inhibitors of BAZ2B | Bromodomain adjacent to zinc finger domain protein 2B (Homo sapiens), Q9UIF8 | AlphaScreen BAZ2B-H3K14Ac peptide displacement | Potency, µM (highest dose often 114 µM), for inactives: at the top dose activity change, negative = inhibition, actives largely listed as inhibitors | 360,000 tested, 4.4% active | AID 504333, 2011; also: potency is read from the fitted curve at half-maximal effect; % is scaled to controls: 0 for no effect and ±100 for the full control effect; nearly all actives have a fitted effect of over 60% in size
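AlphaScreen luminescence quantifies BAZ2B engagement of H3K14Ac peptide; the protein and biotinylated peptide are both at 50 nM final, buffer PBS pH 7.4 with 0.01% Tween-20, all steps at room temperature.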
KAT2A inh = qHTS Assay for Inhibitors of GCN5L2. GCN5L2 HAT assay, ThioGlo1 CoA-SH fluorescence. Potency, µM (highest dose often 58.9 µM), without a hit: at the top dose activity change, negative = inhibition, most hits filed as inhibitors. 390,000 tested, 0.21% active; also: potency is read from the fitted curve at half-maximal effect; % is scaled to controls: 0 for no effect and ±100 for the full control effect
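Compounds, pin-transferred from DMSO stocks, meet 20nM GCN5L2 for 15 min before the reaction begins with H3(1-25) peptide (75uM) and acetyl-CoA (70uM). Thiol-reactive ThioGlo1 reports CoA release over 20 min at room temperature.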
HP1b binding inh = HTS for Inhibitors of HP1-beta Chromodomain Interactions with Methylated Histone Tails. Chromobox protein homolog 1 (Homo sapiens), P83916. AlphaScreen HP1-beta / biotin-H3K9me3 peptide binding. Potency, µM (doses to about 114 µM), for the others: top-dose activity change, negative = inhibition, most hits filed as inhibitors. 390,000 tested, 0.56% active; also: potency is read from the fitted curve at half-maximal effect; nearly all actives have a fitted effect of over 70% in size
Target sequence (P83916 whole entry, looked up): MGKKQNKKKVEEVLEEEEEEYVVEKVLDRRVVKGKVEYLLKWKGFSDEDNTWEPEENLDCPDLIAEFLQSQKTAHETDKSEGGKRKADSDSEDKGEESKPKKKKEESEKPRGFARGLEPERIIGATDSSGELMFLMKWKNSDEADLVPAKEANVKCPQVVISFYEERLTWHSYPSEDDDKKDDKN
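AlphaScreen: HP1-beta (50 nM) preformed 30 min with biotin-H3(1-18)K9me3 peptide (50 nM) in PBS pH 7.4, 0.01% Tween-20. Compound added for 30 min at RT, then streptavidin donor/nickel chelate acceptor beads (10 ug/mL) for 30 min.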
PI5P4Ka inh = qHTS for Inhibitors of phosphatidylinositol 5-phosphate 4-kinase (PI5P4K); PI5P4Kalpha enzyme, ADP-Glo luminescence, 60 min; stronger effect = lower value; 330,000 tested, 1.2% active; max response, %; AID 652105, 2013; active = max response of -50% or lower; inconclusive = between -30% and -50%; inactive = -30% or higher; also: value at the top dose of about 77 µM; % is scaled to controls: 0 for no effect and ±100 for the full control effect
Target sequence (P48426 whole entry, looked up): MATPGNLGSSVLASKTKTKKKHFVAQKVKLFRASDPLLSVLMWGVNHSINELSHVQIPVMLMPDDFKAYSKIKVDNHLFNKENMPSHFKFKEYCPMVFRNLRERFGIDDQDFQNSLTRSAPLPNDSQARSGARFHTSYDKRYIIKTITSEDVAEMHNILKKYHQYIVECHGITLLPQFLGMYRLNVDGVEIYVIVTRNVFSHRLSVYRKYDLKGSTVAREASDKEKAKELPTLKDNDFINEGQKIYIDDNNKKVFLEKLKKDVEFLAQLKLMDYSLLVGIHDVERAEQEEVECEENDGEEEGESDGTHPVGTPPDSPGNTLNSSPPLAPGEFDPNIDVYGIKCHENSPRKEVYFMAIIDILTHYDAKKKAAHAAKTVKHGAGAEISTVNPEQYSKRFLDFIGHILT
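Reactions run in 0.038 M HEPES pH 7.4, 0.28 mM EGTA, 0.1% CHAPS and 5% DMSO, with PI5P4Kalpha, substrate, compound and 5 microM ATP final, one hour at room temperature. Readout is ADP-Glo luminescence.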
JMJD2A Tudor = qHTS Assay for Inhibitors of JMJD2A-Tudor Domain | AID 504339, 2011 | 390,000 tested, 4.4% active | Potency, µM (top dose mostly 114 µM), for inactives: at the top dose activity change, negative = inhibition, hits mostly inhibitors | Lysine-specific demethylase 4A (Homo sapiens), O75164 | AlphaScreen JMJD2A-Tudor / H3K4me3 peptide binding; also: potency is read from the fitted curve at half-maximal effect; % is scaled to controls: 0 for no effect and ±100 for the full control effect; nearly all actives have a fitted effect of over 50% in size
* hit, by the source's call; ? = inconclusive; · = not tested or not shown; [ ] = remark or other dose. Shown are actives, neighbours in structure and some others; about 7% of the full set was active somewhere. Unless noted, calls follow the shape of the dose curve; as a rule, active = well fitted curve in the direction sought with a large enough effect; inconclusive = small, poorly fitted or top-dose-only effect, or another doubt; inactive = no such curve, though single readings can be large; an effect the other way counts as inactive or inconclusive.

SMILES	PLK1 PBD block	BAZ2B block	KAT2A inh	HP1b binding inh	PI5P4Ka inh	JMJD2A Tudor
Cc1ccc(S(=O)(=O)N2CCCCC2C(=O)Nc2ccc(N(C)C)cc2)cc1 (stereo not drawn)	-8%	·	-2%	?	-1	50µM*
Cc1cc2c(s1)c1cnn(Cc3ccccc3Br)c(=O)c1n2C	·	·	·	·	·	-20%
OC(COc1ccccc1)CN1CCCC1 (stereo not drawn)	5%	79µM*	-1%	0%	0	56µM*
Cc1ccc(CCNC(=O)c2ccc3c(c2)N(Cc2ccccc2F)C(=O)c2ccccc2S3=O)cc1 (stereo not drawn)	·	-13%	-3%	31%	·	-4%
CCOCc1nnc(NC(=O)c2cc(C(=O)OC)cc([N+](=O)[O-])c2)s1	27µM*	?	-2%	3%	-25	45µM*
CCC(C(=O)NCCC1=CCCCC1)n1nc(C)c2c(C)n(-c3ccccc3)nc2c1=O (stereo not drawn)	27µM*	-27%	-2%	5%	10	?
Cc1ccc(NS(=O)(=O)c2cc3c(cc2F)NC(=O)CC3)cc1Cl	·	·	·	·	·	-24%
CCCc1nc(SCC(=O)O)c2sc(=S)n(-c3ccccc3)c2n1	-5%	-3%	-6%	34%	-2	-18%
Cc1ccc(NCCCn2ccc(NC(=O)OCc3ccccc3)nc2=O)cc1C	-7%	·	·	?	8	56µM*
CC(=O)Nc1cccc(C(=O)N/N=C/c2cccnc2)c1	24µM*	-3%	0%	-11%	-26	45µM*
CCc1ccc(-c2nc(CSCC(=O)N3CCN(c4ccccn4)CC3)c(C)o2)cc1	-5%	50µM*	-6%	-17%	4	?
NC(=O)c1cccnc1Oc1cccc(Cl)c1	27µM*	16%	-5%	?	-5	20µM*
CC(=O)Nc1ccc(NC(=O)Nc2cccc(Cl)c2)cc1	-8%	5%	-3%	16%	-3	-9%
NC(=O)C1CCN(CC(=O)Nc2ccc(S(=O)(=O)N3CCOCC3)cc2)CC1	-11%	1%	-4%	6%	2	-7%
CCN(CC)c1cccc(OC2=NS(=O)(=O)c3ccccc32)c1	3.4µM*	56µM*	-3%	-21%	-10	63µM*
O=C(Cn1nnnc1-c1ccccc1F)Nc1ccc(OC(F)(F)F)cc1	·	0%	1%	16%	·	-15%
Cc1nnc(NC(=O)c2ccc3ccccc3c2)o1	-3%	28µM*	-7%	31%	1	50µM*
O=C(CN1C(=O)C(c2ccccc2)Oc2cccnc21)NCc1ccccc1F (stereo not drawn)	7.5µM*	-23%	-6%	18%	?	20µM*
CCN(C(=O)COC(=O)c1[nH]c(C)c(C(C)=O)c1C)c1c(N)n(Cc2ccccc2)c(=O)[nH]c1=O	-15%	?	-14%	14%	4	-5%
COc1cccc2c1-c1c(O)cccc1C2=O	-15%	1%	-24%	15%	5	-20%
CCOC(=O)/C=C1\SCC(=O)N1CC(=O)Nc1ccc(OC)c(OC)c1	-15%	-1%	-1%	32%	4	-6%
Cc1cccc(NC(=S)N/N=C2/CCCCc3ccccc32)c1	-19%	40µM*	-4%	?	-2	?
CC1(O)CC(c2ccc(Cl)cc2)=NN1C(=O)c1ccc([N+](=O)[O-])cc1 (stereo not drawn)	-28%	14µM*	0%	?	-15	-24%[11.4 µM]
CCOC(=O)c1c(C)[nH]c(C(=O)OCC(=O)NC2(C#N)CCCCC2)c1C	-4%	2%	-4%	3%	-5	-14%
CCOC(=O)c1c(/N=C/c2cccc([N+](=O)[O-])c2O)sc2c1CCC2	27µM*	?	-3%	?	-14	?
SMILES	PLK1 PBD block	BAZ2B block	KAT2A inh	HP1b binding inh	PI5P4Ka inh	JMJD2A Tudor
CC1=C(C(=O)OCC2CCCO2)C(c2ccsc2)C2=C(CCCC2=O)N1 (stereo not drawn)	0%	-15%	-4%	25%	7	-4%
Cn1ncc([N+](=O)[O-])c1C(=O)NC1CCCCC1	2%	-2%	-17%	22%	3	16%
COc1ccc(OC)c(CN2CCC(C(=O)N3CCOCC3)CC2)c1	-15%	?	-4%	?	2	2.2µM*
COc1cc(/C=N/NC(=O)c2cc(O)cc(O)c2)ccc1OC(=O)c1ccccc1	?	11µM*	-4%	28µM*	-92*	22µM*
COc1ccc(-n2c(C)cc(/C=C3\SC(=S)NC3=O)c2C)cc1	-7%	-12%	1%	9%	?	-23%
C[N+]1(CC(=O)OCCCc2ccccc2)CCOCC1	-22%	45µM*	-1%	20%	0	50µM*
CCOc1ccc(CC(=O)NCCc2cnc[nH]2)cc1	-4%	1%	-2%	3%	-1	-10%
Nc1nc(N=Nc2ccc(O)cc2)cc(=O)[nH]1	-26%	·	·	·	-52*	·
O=c1c(O)c(-c2ccc(O)cc2)oc2cc(O)cc(O)c12	-9%	·	-15%[21.4 µM]	-4%	-73*	?
O=C(CCC1N=C2c3ccccc3N=C(SCc3ccc(F)cc3)N2C1=O)NCc1cccs1 (stereo not drawn)	·	-10%	4%	90%	·	-23%
C[C@@H]1CCCCO[C@@H](CN(C)Cc2ccc3c(c2)OCO3)[C@@H](C)CN([C@H](C)CO)C(=O)c2cc(N(C)C)ccc2O1	-20%	·	·	·	0	·
O=C(Nc1ccnn1C1CCN(C(=O)c2cc(Cl)ccc2F)CC1)C1CCOC1 (stereo not drawn)	-2%	-2%	-4%	33%	-1	-12%
C#CCOCCOCCOCCNc1nc(N2CCN(C(=O)CCCCCCCCCCNC(=O)[C@@H](CCSC)n3cc(CCO)nn3)CC2)nc(N2CCN(C(=O)CCCCCCCCCCNC(=O)[C@H](CCC(=O)O)n3cc(CCCCCN)nn3)CC2)n1	-2%	-12%	-7%	7%	-16	-36%
CC(C)(C)OC(=O)NC(CC(=O)OCc1ccccc1)C(=O)O (stereo not drawn)	-12%	3%	-4%	9%[57 µM]	-1	-2%
COc1ccccc1-n1c(=O)c2c3c(sc2n2c(=S)[nH]nc12)CCC3	-20%	-30%	-1%	17%	-15	14µM*
Cc1ccc(-n2nc3ccc(NC(=O)/C=C/c4ccco4)cc3n2)cc1	-24%	?	-16%	-15%	?	?
